In the OligoGym collection:
Note: reference of the scale not given here.

These sequences were tested against LAMB4 (assay: pooled miR-30 sensor sort-seq; sequence = guide strand). Conditions: shRNA.
TTGACTTTTAAGAATTTCCCAG gave a sensor-assay potency score (higher = more potent) of -0.128. Sequence TTTAGCTGCATGATTTGTCTTC has a sensor-assay potency score (higher = more potent) of -0.0764. Sequence TTTGTCTTCTAACAGAGTCATG has a sensor-assay potency score (higher = more potent) of -1.42. Sequence TATTTTGACAAGTTCATCGGTT has a sensor-assay potency score (higher = more potent) of 0.404. For TTGCTCTTTCTATTGTATCTTT, the sensor-assay potency score (higher = more potent) was -0.796. TATTGTATCTTTCAGATCTTGA showed a sensor-assay potency score (higher = more potent) of 0.0271.

These sequences were tested against LAMC1 in the same assay as above. Conditions: shRNA.
TAGGACTTGAGAACTTTGGGAT showed a sensor-assay potency score (higher = more potent) of 0.474. TCGTTCTTCATACACTCGCTTG was tested, and the sensor-assay potency score (higher = more potent) was -1.26. Work on TATGAGACTCTCTAATTCCTGG yielded a sensor-assay potency score (higher = more potent) of -0.463. Work on TTTGCAATTACACACCAGCTTA yielded a sensor-assay potency score (higher = more potent) of -0.786. Work on TTCTTTTGGACAGCGCTCGCGA yielded a sensor-assay potency score (higher = more potent) of -0.297. In the case of TTCAATATTACATTCATCTATG, the sensor-assay potency score (higher = more potent) is reported as -0.485. With TTCATCAGTACACAAGGCCTGC the sensor-assay potency score (higher = more potent) was -0.475. Sequence TTGACTTCAAGTTCCTTCCCTC has a sensor-assay potency score (higher = more potent) of 0.467. TTCGCTTGTTCATACTTCCTAT was tested, and the sensor-assay potency score (higher = more potent) was 0.107. Work on TACATTTACATCTGCCACCTAC yielded a sensor-assay potency score (higher = more potent) of -0.06. Sequence TTGTCTTTGCAAACACATCTTC has a sensor-assay potency score (higher = more potent) of -0.117. In the case of TTCCTTTAGTCTATCCTCGAAG, the sensor-assay potency score (higher = more potent) is reported as -0.66.

What follows are sequences tested against LANCL2 in the same assay as above. Conditions: shRNA.
TTTCTGTCAAGGTTTCTTGGTC gave a sensor-assay potency score (higher = more potent) of -0.185. For AAGTTTTGTGACACATTCCTGG, the sensor-assay potency score (higher = more potent) was 0.068. In the case of TTAACATATAGTAAATTCCAGC, the sensor-assay potency score (higher = more potent) is reported as -0.758. For TATGAAATTATGAATGATCTTC, the sensor-assay potency score (higher = more potent) was 0.142. In the case of AATCACATCGCTACACTCCATG, the sensor-assay potency score (higher = more potent) is reported as -1.26. TTTTGTGACACATTCCTGGGAC showed a sensor-assay potency score (higher = more potent) of 0.967. AATAATAGCATTGACTACCTCT showed a sensor-assay potency score (higher = more potent) of 0.441. Work on TTTAATTTTGGTCTGGATCCGT yielded a sensor-assay potency score (higher = more potent) of 0.159. In the case of TTTCTTGGTCCACTTTTGCTGC, the sensor-assay potency score (higher = more potent) is reported as -1.18. In the case of TAATAGCTGACTCACACACGGT, the sensor-assay potency score (higher = more potent) is reported as -0.857. TGATTCTTGGCAGACAACCGAT gave a sensor-assay potency score (higher = more potent) of -0.954. In the case of TTTCAAGTACTTCTCCTCCTTA, the sensor-assay potency score (higher = more potent) is reported as -0.0935.

Each sequence was assayed against LARP1B in the same assay as above. Conditions: shRNA.
TAGTAATACATCATACTGGTAT showed a sensor-assay potency score (higher = more potent) of -0.0186. In the case of TAGACTGTGTCTTAGATTGAGA, the sensor-assay potency score (higher = more potent) is reported as -0.454. TTTACTAATGAGATTTAGCTTC gave a sensor-assay potency score (higher = more potent) of -0.374. With TTTCTTGACTCTCTGATCTTAC the sensor-assay potency score (higher = more potent) was -0.67. Work on TTTATTGAAGTGATCTCTGAGG yielded a sensor-assay potency score (higher = more potent) of -0.332. TTCTACTTCTGTGCTATCCTTC gave a sensor-assay potency score (higher = more potent) of 0.509. For TATCTCGCTTCCAACTTCGTGT, the sensor-assay potency score (higher = more potent) was -0.146. TGATCTTACAACATCTAAGTGG gave a sensor-assay potency score (higher = more potent) of -0.00509. Sequence TAGGATCTTGTAACCTAGGTGT has a sensor-assay potency score (higher = more potent) of 0.016. Sequence TGAAACATCAAATAACTTCTGA has a sensor-assay potency score (higher = more potent) of 0.226.
